Here are results for 113 compounds from PubChem BioAssay AID493240 (Broad Institute, 2011).

Among all 1,300 compounds or so, about 270 (21%) were called active. No rule for the calls is given here. Only a sample is shown. Measured potencies and affinities stand elsewhere.

The test is described as follows: SK-MEL-5 parental cell viability loss, dose response, orthogonal assay for MITF inhibitor project, CellTiter-Glo, cherry-picked, set 3 (AID 493240). The note with it: SK-MEL-5 viability, ATP luminescence (CellTiter-Glo), 24 h; series mostly up to 35 µM.
As for `O=C(c1ccc(S(=O)(=O)Cc2ccccc2Cl)c([N+](=O)[O-])c1)N1CCN(c2ccccn2)CC1`, the outcome was inactive. For `CC(C)C(=O)NC(c1ccco1)c1ccc2cccnc2c1O` (stereo not drawn), the outcome was inactive. As for `COc1cc(SC)ccc1C(=O)Nc1ncc(C)s1`, the entry is “inactive”; as for `COc1cc(SC)ccc1C(=O)Nc1ccc(Br)cn1`, “inactive”. On to `COc1cc2c(cc1O)C(SC)=NC(C)(C)C2`, for which the outcome was inactive. The result for `O=[N+]([O-])c1cc(CN2CCN(c3ccccc3)CC2)c(O)c2ncccc12` reads “inactive”. As for `O=[N+]([O-])c1ccccc1OCCCOc1cccc2cccnc12`, the entry is “inactive”; as for `CC(=O)Nc1ccc2c(c1)ncn2-c1ccccc1`, “inactive”. In the case of `CSCCNC(=O)c1ccc2nc(Cc3ccccc3F)oc2c1`, the outcome was inactive. As for `N#C/C(=C\c1ccc(OCc2ccc(C(=O)O)cc2)cc1)C(=O)N1CCOCC1`, the entry is “inactive”.

As for `Cc1ccc(-c2cc3onc(-c4ccccc4)c3c(=O)n2C)cc1`, the result was inactive. As for `CN(Cc1ccccc1)C1=CC(=[N+]2CCCC2)CC(C)(C)C1`, the entry is “inactive”. The result for `N/C(=N\OC(=O)c1cccc(F)c1)c1cccc([N+](=O)[O-])c1` reads “inactive”; that for `COc1ccc(C(=O)NCC(=O)c2ccccc2)cc1`, “inactive”; that for `O=C(N/N=C/C=C/c1ccccc1)c1ccccn1`, “inactive”. `COc1cc2c(cc1OC)C(SC)=NC1(CCCC1)C2`: the result was inactive. The result for `O=C(c1ccccc1)c1cc(Cl)ccc1N1C(=O)C=CC1=O` reads “inactive”; that for `COc1ccc(/C=N/Nc2cc(C)nc(-n3nc(C)cc3C)n2)c(OC)c1`, “inactive”.

With `CC(=O)Oc1c(C(=O)c2nnc(C)o2)c(=O)n(Cc2ccccc2)c2ccccc12`, the outcome was inactive. As for `CN(C)CCCN(C(=O)c1ccc(Cl)s1)c1nc2cc3c(cc2s1)OCO3`, the entry is “inactive”; as for `Cc1ccc2nc(NC(=O)CCCC(=O)O)sc2c1`, “inactive”. As for `Cc1c(C#N)c(NC(=O)CCl)n(Cc2ccc(F)cc2)c1C`, the entry is “inactive”; as for `CCOc1ccccc1NC(=O)C(=O)N/N=C/c1cc(Br)ccc1O`, “inactive”.

As to `COc1ccccc1OCC(=O)N/N=C/C=C/c1ccc([N+](=O)[O-])o1`, the outcome was inactive. As for `CC(C)(C)C(=O)Nc1cc2nn(-c3ccccc3)nc2cc1Cl`, the entry is “inactive”.

`CCOc1ccc2nc(NC3=NC(c4ccc(OC)cc4)CC(=O)N3)nc(C)c2c1` (stereo not drawn): the outcome was inactive. The result for `Cc1ccc(C(=O)c2cccc(N)c2)cc1C` reads “inactive”. The result for `Cc1nc2ccccn2c1C(=O)N/N=C/c1ccc([N+](=O)[O-])o1` reads “inactive”; that for `CC1=NC(=O)C(N=Nc2cccc(C(=O)O)c2)N1c1ccccc1` (stereo not drawn), “inactive”; that for `CC(Oc1ccc(F)cc1)C(=O)Nc1nc(-c2ccccn2)cs1` (stereo not drawn), “inactive”.

`O=C(CCNc1ccccc1)c1ccc2c(c1)OCO2`: the result was inactive. As for `C=CCN1C(=O)S/C(=C\c2ccc(N3CCOCC3)cc2C)C1=O`, the entry is “inactive”. The result for `Cc1ccc(C)c(C(=O)Cn2ncc(Cl)c(Cl)c2=O)c1` reads “inactive”; that for `Cc1ccc(SCCC(=O)N2CCC(C)CC2)cc1`, “inactive”; that for `CS(=O)(=O)N1CCN(c2nc3ccc(Cl)cc3s2)CC1`, “inactive”. As for `O=C(Nc1ccc(F)cc1F)c1cc2ccccc2oc1=O`, the entry is “inactive”; as for `COc1ccc(CCC(=O)N2CCc3ccccc32)cc1`, “inactive”.

For `CCOc1ccc(N(CC(=O)Nc2ccc(OC)cc2)S(C)(=O)=O)cc1`, the outcome was inactive. The result for `COc1ccc(C(=O)Nc2ccc3c(c2)OCCO3)cc1Br` reads “inactive”. For `Cn1c(/C=C/c2ccc(Cl)cc2)nc2ccccc2c1=O`, the outcome was inactive. The result for `COc1cccc(-c2csc3ncnc(Sc4nnnn4C)c23)c1` reads “inactive”; that for `Cn1c(/C(C#N)=C/c2ccc(-c3ccc(S(N)(=O)=O)cc3)o2)nc2ccccc21`, “inactive”; that for `CC1CCCCC1NC(=O)/C(C#N)=C/c1ccccc1F` (stereo not drawn), “inactive”. The result for `O=C1c2cc([N+](=O)[O-])cc3cc([N+](=O)[O-])cc(c23)C(=O)N1c1ccccn1` reads “inactive”; that for `N#C/C(=C\c1cccs1)C(=O)NCC1CCCO1` (stereo not drawn), “inactive”; that for `N/C(=N\OC(=O)c1ccc([N+](=O)[O-])cc1)c1ccc(Br)cc1`, “inactive”. For the compound `CC(C)N=c1c([N+](=O)[O-])nn(C)n1O`, the outcome was inactive. The result for `CCN1CCc2c(sc(NC(=O)c3ccc(S(=O)(=O)N4CCCC4)cc3)c2C(=O)NC)C1` reads “inactive”; that for `COc1cccc(NC(=O)c2cc3ccccc3cc2OC)c1`, “inactive”. The result for `O=C(N/N=C/C(Cl)=C\c1ccccc1)c1cccs1` reads “inactive”; that for `CCOc1ccc(-c2ccc(SC)nn2)cc1`, “inactive”; that for `O=C(Nc1ccc(Cl)cc1)OCc1ccccn1`, “inactive”. The result for `CC1CCN(c2nc3ccc(C(=O)O)cc3s2)CC1` reads “inactive”; that for `O=C(O)c1ccc(Nc2nc3c(s2)CCCC3)cc1`, “inactive”. As for `Cc1c(C=O)c2cc(OCc3ccccc3)ccc2n1C`, the result was inactive. The result for `Cn1c(=O)c([N+](=O)[O-])c(-n2ccnc2)c2ccccc21` reads “inactive”. As for `NCCCNc1nc(N)c([N+](=O)[O-])c(NC2CCCCC2)n1`, the entry is “inactive”; as for `O=C(NC(=S)Nc1ccccn1)c1cccc([N+](=O)[O-])c1`, “inactive”. The result for `N/C(=N\OC(=O)c1ccccc1Cl)c1cccc([N+](=O)[O-])c1` reads “inactive”; that for `Cc1ccc2c(COC(=O)c3n[nH]c4ccccc34)cc(=O)oc2c1`, “inactive”.

Take `CC(C)(C)c1ccc(-c2noc(CCC(=O)NCc3ccco3)n2)cc1`: the outcome was inactive. Consider `Cc1cc(-n2c(SCC(=O)NCCC3=CCCCC3)nc3n[nH]c(C)c3c2=N)ccc1Cl`, for which the result was inactive. As for `CC(/C=N/NC(=O)c1cc(-c2ccncc2)nc2ccccc12)=C\c1ccco1`, the entry is “inactive”. The result for `Cc1cccc2sc(N(CCCN(C)C)C(=O)c3nc4ccccc4s3)nc12` reads “inactive”; that for `COc1ccc(C)c2sc(N(CCN(C)C)C(=O)/C=C/c3cccs3)nc12`, “inactive”; that for `Cn1nc([N+](=O)[O-])nc1S(C)(=O)=O`, “inactive”. Consider `COc1cccc(-c2nnc3n2N=C(C(C)(C)C)CS3)c1`, for which the outcome was inactive.

As for `COC(=O)[C@@H]1C[C@]2(OC(=O)c3ccccc3)C=CC(=O)C[C@@H]2N1C(=O)OCc1ccccc1`, the result was inactive. The result for `Cc1occc1C(=O)N/N=C/c1ccc(OCc2ccccc2)cc1` reads “inactive”; that for `CC(=O)SC(C[N+](=O)[O-])c1cn(C(C)=O)c2ccccc12` (stereo not drawn), “inactive”; that for `Cc1ccc(-c2cn3nc(C)c(C)nc3n2)cc1`, “inactive”.

For the compound `O=C(Nc1ccc(-c2nc3ncccc3o2)cc1)c1ccc([N+](=O)[O-])o1`, the outcome was inactive.

Turning to `NC(=O)c1cc([N+](=O)[O-])ccc1NCc1ccc(N)cc1`, the outcome was inactive.

Take `COc1ccc(-c2csc(Nc3ccccn3)n2)cc1OC`: the result was inactive. The result for `CC1CCN(C(=O)c2cc3ccccc3o2)CC1` reads “inactive”. As for `c1ccc(-c2cn3nc4c(nc3n2)CCCC4)cc1`, the entry is “inactive”; as for `Cc1ccc(S(=O)(=O)CC(CN2CCCCC2)N2CCCCC2)cc1` (stereo not drawn), “inactive”; as for `O=S(=O)(CC(CN1CCCCC1)N1CCCCC1)c1ccc2ccccc2c1` (stereo not drawn), “inactive”. The result for `O=C(Nc1ccccc1F)C(=O)Nc1cccc2ccccc12` reads “inactive”; that for `c1ccc(-n2ncc3c(NCc4cccs4)ncnc32)cc1`, “inactive”. As to `COc1cccc(/C=N/Nc2ncnc3c2ncn3Cc2ccccc2)c1O`, the outcome was inactive.

Regarding `COc1cccc(C(=O)Nc2ccc3c(cc2=O)[C@@H](NC(C)=O)CCc2cc(OC)c(OC)c(OC)c2-3)c1`, the result was inactive.

For the compound `CCc1nc2oc3ccc(C)cc3c(=O)c2cc1C(=O)OC`, the outcome was inactive. The result for `O=C(COC(=O)c1ccccc1C(=O)c1ccc(Cl)c([N+](=O)[O-])c1)NC1CC1` reads “inactive”; that for `CNC(=O)COC(=O)c1ccccc1C(=O)c1ccc(Cl)c([N+](=O)[O-])c1`, “inactive”. Consider `O=C(COC(=O)c1ccc(F)c([N+](=O)[O-])c1)NC(=O)NCc1ccccc1`, for which the result was inactive. The result for `Cc1cc(C(=O)O/N=C(\N)c2ccncc2)ccc1[N+](=O)[O-]` reads “inactive”; that for `CCC(=O)Nc1cc(C(=O)OCC(=O)c2ccccc2Cl)ccc1C`, “inactive”; that for `CCCNC(=O)COC(=O)c1ccccc1C(=O)c1ccc(Cl)c([N+](=O)[O-])c1`, “inactive”.

Consider `CC(=O)OCCNc1cc(Sc2nc3ccccc3[nH]2)c2nonc2c1[N+](=O)[O-]`, for which the outcome was inactive. The result for `CNc1oc(/C=C/c2cccc(OC)c2)nc1C#N` reads “inactive”; that for `Cc1ccc2oc(Nc3nc(C)c(C)c(C)n3)nc2c1`, “inactive”. For the compound `Cc1ccc2nc(-c3cccnc3)oc2c1`, the outcome was inactive. `CC(C)c1ccc(/C=N/Nc2ccc(C(=O)O)cc2)cc1`: the outcome was inactive. As for `O=C(NCc1csc(-c2cccs2)n1)C1CCC1`, the entry is “inactive”; as for `CCOc1ccc2nc(NC(=O)Cc3cccs3)sc2c1`, “inactive”. As for `CC(C)S(=O)(=O)c1csc(C(=O)Nc2ccc(F)cc2)c1N`, the entry is “inactive”; as for `C=CCn1c(C)cc(C2=NNC(=NC(C)(C)C)SC2)c1C`, “inactive”.

Turning to `C=CCN=C1NN=C(c2ccc3c(c2)OCCO3)CS1`, the result was inactive. `O=C(NC1CC1)C1CCN(S(=O)(=O)c2ccc(Cl)c([N+](=O)[O-])c2)CC1`: the outcome was inactive. As for `CC(C)CN=C(NS(=O)(=O)c1ccccc1)C(Cl)(Cl)Cl`, the entry is “inactive”. Regarding `O=C(CN1CCCCC1)Nc1scc2c1c(=O)oc1ccccc12`, the outcome was inactive. The result for `CC(C)C(=O)N1CCN(c2ccc(NC(=O)c3ccc([N+](=O)[O-])o3)cc2)CC1` reads “inactive”. For the compound `CN1CCN(c2ccccc2NC(=O)c2ccc([N+](=O)[O-])o2)CC1`, the outcome was inactive. As for `CCN1CCN(/C=N/c2nc3c(s2)CCCC3)CC1`, the result was inactive. The result for `Oc1ccc(-c2nnc(SCC3CCCCC3)o2)cc1` reads “inactive”. As for `CC(=NNC(=S)N1CCN(c2ccccn2)CC1)c1nccs1`, the entry is “inactive”. The result for `O=C1CN(c2ccccc2)C(=S)N1C(=O)c1ccc(Br)cc1` reads “inactive”; that for `COc1ccc(C(=O)CN2Cc3ccccc3C2=N)cc1`, “inactive”. For `O=C(COC(=O)CCN1C(=O)/C(=C\C=C\c2ccccc2)SC1=S)Nc1cc(F)ccc1F`, the result was inactive. As for `COc1cc(C(=O)Oc2c(CN3CCOCC3)cc(Cl)c3cccnc23)cc(OC)c1OC`, the entry is “inactive”. As for `C/C(=N\NC(=O)COc1ccccc1-c1ccccc1)c1ccccn1`, the outcome was inactive. The result for `CCOC(=O)COc1ccc2ccccc2c1/C=C/[N+](=O)[O-]` reads “inactive”.
